Laboratory results from PubChem BioAssay (NCATS).
Results filed as inconclusive are left out. Where a structure was tested more than once in an assay, its records may differ in their call. The source made the active and inactive calls. Unless noted, calls follow the shape of the dose curve; as a rule, active = well fitted curve in the direction sought with a large enough effect; inconclusive = small, poorly fitted or top-dose-only effect, or another doubt; inactive = no such curve, though single readings can be large; an effect the other way counts as inactive or inconclusive.

Experiments:
[1] = molecular target: DNA polymerase III PolC-type (Bacillus subtilis (strain 168)) (UniProt P13267); assay: qHTS Validation Assay for the Inhibitors of DNA Replication in Gram-Positive Bacteria (AID 485295);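 also: PicoGreen fluorescence of double-stranded DNA made on primed circular M13 template; series mostly up to about 57 µM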
How it was run: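 Reconstituted B. subtilis holoenzyme (Pol III, beta clamp, SSB, primase) was preincubated with compound at room temperature, then given single-stranded circular M13Gori plus dNTPs and NTPs. EDTA-containing PicoGreen stopped the reaction, and dsDNA product was read by fluorescence.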

[2] = molecular target: Beta-2 adrenergic receptor (Homo sapiens) (UniProt P07550); assay: qHTS validation assay of beta-arrestin-biased ligands of beta2-adrenergic receptor (AID 485366)
How it was run: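 Arrestin-recruitment (Tango) reporter: ligand-bound beta2-AR recruits beta-arrestin, releasing tTA, which upregulates luciferase. Titrations of up to 46 microM incubated 18 hr at 37 degrees C before luminescent readout.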

[3] = Quantitative high throughput screen for delayed death inhibitors of the malarial parasite plastid, 96 hour incubation (AID 488745); also: nearly all actives have a fitted effect of over 70% in size; also: potency is read from the fitted curve at half-maximal effect
How it was run: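 P. falciparum carrying an integrated firefly luciferase reporter, grown in erythrocytes (2% hematocrit, 0.1% parasitemia final) in RPMI 1640/0.5% Albumax, was exposed to compound for 96 h (two generations) at 37 C, 5% CO2. Luminescence decrease indicated growth inhibition.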

[4] = Quantitative high throughput screen for delayed death inhibitors of the malarial parasite plastid, 48 hour incubation (AID 488752); also: nearly all actives have a fitted effect of over 65% in size; also: potency is read from the fitted curve at half-maximal effect
How it was run: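 Erythrocytes infected with P. falciparum carrying an integrated firefly luciferase reporter (2% hematocrit, 0.1% parasitemia final) were exposed to compounds in RPMI 1640/0.5% Albumax for 48 h at 37 C, 5% CO2. Growth inhibition was scored as reduced luminescence.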

[5] = molecular target: Thioredoxin reductase 1, cytoplasmic (Rattus norvegicus) (UniProt O89049); assay: qHTS Assay for Substrates of Mammalian Selenoprotein Thioredoxin Reductase 1 (TrxR1) (AID 488772);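 also: NADPH fluorescence in the first read after selenite addition and not the 8 min delta; series mostly up to about 57 µM; a drop in NADPH fluorescence below the no-compound background marks a TrxR1 substrate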
How it was run: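 Quantitative HTS in Tris-HCl buffer at pH 7.5 with EDTA and Tween-20, using rat TrxR1, 400 uM NADPH and 400 uM selenite (final). A fall in initial NADPH fluorescence relative to background marked substrate behaviour.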

[6] = molecular target: Flap endonuclease 1 (Homo sapiens) (UniProt P39748); assay: qHTS Validation Assay for the Inhibitors of Human Flap endonuclease 1 (FEN1) (AID 488816)
How it was run: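 Human FEN1 (10 nM) preincubated 15 min at room temperature with compounds, then flap DNA substrate added at 50 nM final. Fluorescence read at 0 and 15 min; concentration-response fitted with four-parameter Hill equation.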

[7] = molecular target: M-phase phosphoprotein 8 (Homo sapiens) (UniProt Q99549); assay: qHTS Validation Assay for Inhibitors for MPP8 Chromodomain Interactions with Methylated Histone Tails (AID 488949); also: nearly all actives have a fitted effect of over 55% in size; also: potency is read from the fitted curve at half-maximal effect
How it was run: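 MPP8 (50 nM) was preincubated with biotinylated H3(1-18)K9me3 peptide (50 nM) in PBS pH 7.4, 0.01% Tween-20 for 30 min at room temperature, then with compounds for 30 min; binding was detected by AlphaScreen.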

[8] = molecular target: Chromobox protein homolog 1 (Homo sapiens) (UniProt P83916); assay: qHTS Validation Assay for Inhibitors of HP1-beta Chromodomain Interactions with Methylated Histone Tails (AID 488953); also: nearly all actives have a fitted effect of over 50% in size; also: potency is read from the fitted curve at half-maximal effect
How it was run: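 HP1-beta (50 nM) was preincubated 30 min at room temperature with biotinylated H3(1-18)K9me3 peptide (50 nM) in PBS pH 7.4, 0.01% Tween-20, then with compounds 30 min. AlphaScreen signal was read after streptavidin donor/nickel chelate acceptor beads (10 ug/mL final).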

[9] = molecular target: Methanococcus maripaludis chaperonin (MmCpn) (UniProt Q6LX38); assay: High-Throughput Screening for Modulators of Cytosolic Chaperonin Activity: MmCpn Primary Screen (AID 488978);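 also: 50 nM MmCpn enzyme hydrolysing 30 µM ATP at 37 °C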
How it was run: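 MmCpn (50 nM final) was preincubated with compound 5 min at RT, then 30 uM ATP (final) was added and the reaction ran 10 min at 37C. ADP produced was detected by Transcreener HTRF (ex 320 nm; em 590/665 nm).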

[10] = molecular target: Thyrotropin receptor (Homo sapiens) (UniProt P16473); assay: qHTS Assay for Antagonists of the Thyroid Stimulating Hormone Receptor (AID 488980); also: series mostly up to about 58 µM
How it was run: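 HEK293 cells transfected with human TSHR, suspended in HEPES-buffered HBSS with 70 uM RO 20-1724, were treated with compounds plus TSH at EC80 (4 nM final). cAMP was measured by competitive HTRF (cryptate anti-cAMP antibody, cAMP-d2 acceptor).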

[11] = molecular target: D(1A) dopamine receptor (Homo sapiens) (UniProt P21728); assay: HTS Assay for Allosteric Agonists of the Human D1 Dopamine Receptor: Primary Screen for Agonists (AID 488981)
How it was run: (§1)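 Tetracycline-induced HEK293 Trex D1 cells with forced coupling to calcium, loaded with no-wash calcium dye; kinetic fluorescence read 180 s after compound addition for agonism, then a further 180 s after an EC20 dopamine challenge for potentiation.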

[12] = molecular target: D(1A) dopamine receptor (Homo sapiens) (UniProt P21728); assay: HTS Assay for Allosteric Agonists of the Human D1 Dopamine Receptor: Primary Screen for Potentiators (AID 488982)
How it was run: as §1

[13] = molecular target: ATP-dependent 6-phosphofructokinase (Trypanosoma brucei brucei) (UniProt O15648); assay: qHTS Assay to Find Inhibitors of T. brucei phosphofructokinase: hit validation (AID 492961);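 also: luminescence reports ADP formed as PFK phosphorylates fructose-6-phosphate with ATP; series mostly up to about 51 µM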
How it was run: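 Compounds titrated; %activity normalized to 0x and 1x enzyme controls, curve-fitted. Readout: ADP-Glo luminescence after 45 min room-temperature reaction of 1.25 nM PFK, 0.1 mM ATP, 0.5 mM F6P, pH 8.0.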

[14] = qHTS Validation Assay to Find Inhibitors of Chronic Active B-Cell Receptor Signaling (AID 485345; active = well fitted curve in the direction sought with a large enough effect in the main read-out, with a control signal flat, not every such curve was filed as active; also: potency is read from the fitted curve at half-maximal effect)
How it was run: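 TMD8 ABC-DLBCL cells stably carrying doxycycline-inducible IkappaBalpha–green luciferase fusion plus unfused red luciferase; compounds 46 uM to 3 nM, 4 h at 37C with doxycycline. Corrected green/red luminescence ratio normalized to 10 uM MG-132 and basal cell wells; curves fitted.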

[15] = molecular target: Transient receptor potential cation channel subfamily V member 1 (Homo sapiens) (UniProt Q8NER1); assay: HTS Assay for Compounds that Act as Enhancers of the Vanilloid Receptor 1 (AID 488979)
How it was run: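 TRPV1 cells loaded with Fluo-8 calcium dye; compound added and Ca2+ signal (ex 480/em 520 nm) followed 3 min, then capsaicin at EC20 added and read 2 more min to detect enhancement.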

[16] = molecular target: D(1A) dopamine receptor (Homo sapiens) (UniProt P21728); assay: HTS Assay for Allosteric Agonists of the Human D1 Dopamine Receptor: Primary Screen for Antagonists (AID 488983);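 also: calcium flux response to an EC80 dopamine challenge measured with no-wash dye; nearly all actives have a fitted effect of over 65% in size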
How it was run: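 Tetracycline-induced HEK293 T-REx cells expressing force-coupled D1 were plated overnight at 30 C, dye-loaded for calcium, and read kinetically. Compounds were pinned in, then an EC80 dopamine challenge followed after 180 s to reveal antagonism.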

[17] = molecular target: Tumor susceptibility gene 101 protein (Homo sapiens) (UniProt Q99816); assay: qHTS Validation Assay for Iinhibitors of HIV-1 Budding by Blocking the Interaction of PTAP/TSG101 (AID 485342; calls by dose curve)
How it was run: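 Tsg101 binding domain (10 uM final) in pH 7.5 HEPES/NaCl/Tween 20/EDTA/TCEP buffer was mixed with pin-transferred compounds, then FITC-labeled PTAP peptide (50 nM final) was added; after 20 min at r.t., fluorescence polarization was read.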

[18] = molecular target: Thioredoxin reductase 1, cytoplasmic (Rattus norvegicus) (UniProt O89049); assay: qHTS Assay for Inhibitors of Mammalian Selenoprotein Thioredoxin Reductase 1 (TrxR1) (AID 488773); details: Potency: inhibition;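 also: drop in NADPH fluorescence over an 8 min run after selenite addition; series mostly up to about 57 µM; nearly all actives have a fitted effect of over 40% in size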
How it was run: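 Steps: enzyme (90 nM) plus NADPH (400 uM final), 5 min at ~22 deg C; compound added, 15 min; selenite (400 uM final) added; fluorescence followed for 8 min. Concentration-response curves derived from the normalized delta values.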

Measured: Potency

Chain of Beta-2 adrenergic receptor (Homo sapiens) (P07550 whole entry, looked up): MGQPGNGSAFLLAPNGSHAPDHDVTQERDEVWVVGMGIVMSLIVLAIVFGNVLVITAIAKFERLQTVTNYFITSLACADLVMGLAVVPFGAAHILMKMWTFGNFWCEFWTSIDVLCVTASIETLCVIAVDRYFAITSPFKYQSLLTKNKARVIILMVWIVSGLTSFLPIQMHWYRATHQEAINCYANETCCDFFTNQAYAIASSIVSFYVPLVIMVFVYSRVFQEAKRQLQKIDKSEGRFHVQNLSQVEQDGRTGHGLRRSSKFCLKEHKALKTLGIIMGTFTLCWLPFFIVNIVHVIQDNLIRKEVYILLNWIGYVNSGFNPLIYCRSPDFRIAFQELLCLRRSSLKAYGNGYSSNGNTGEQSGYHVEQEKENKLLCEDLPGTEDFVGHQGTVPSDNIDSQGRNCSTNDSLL
Chain of Chromobox protein homolog 1 (Homo sapiens) (P83916 whole entry, looked up): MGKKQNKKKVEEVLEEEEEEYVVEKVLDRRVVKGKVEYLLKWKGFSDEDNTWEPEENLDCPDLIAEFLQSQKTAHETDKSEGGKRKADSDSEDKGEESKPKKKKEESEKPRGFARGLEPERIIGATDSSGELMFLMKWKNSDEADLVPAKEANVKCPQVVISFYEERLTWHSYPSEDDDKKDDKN
Chain of Thioredoxin reductase 1, cytoplasmic (Rattus norvegicus) (O89049 whole entry, looked up): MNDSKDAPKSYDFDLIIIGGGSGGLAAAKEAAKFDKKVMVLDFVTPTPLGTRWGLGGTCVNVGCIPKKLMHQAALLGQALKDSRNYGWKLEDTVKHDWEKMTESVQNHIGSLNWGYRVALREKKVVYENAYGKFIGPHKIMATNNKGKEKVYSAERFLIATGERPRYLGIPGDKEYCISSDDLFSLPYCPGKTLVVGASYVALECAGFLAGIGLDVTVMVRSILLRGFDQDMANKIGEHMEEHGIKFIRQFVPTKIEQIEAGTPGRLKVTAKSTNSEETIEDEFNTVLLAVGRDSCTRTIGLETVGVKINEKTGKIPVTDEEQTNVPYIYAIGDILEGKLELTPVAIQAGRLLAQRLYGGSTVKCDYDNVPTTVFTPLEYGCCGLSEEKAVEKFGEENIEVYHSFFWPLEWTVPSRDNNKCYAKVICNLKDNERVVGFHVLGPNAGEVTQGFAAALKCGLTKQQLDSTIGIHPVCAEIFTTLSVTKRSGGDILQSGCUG
Chain of Thyrotropin receptor (Homo sapiens) (P16473 whole entry, looked up): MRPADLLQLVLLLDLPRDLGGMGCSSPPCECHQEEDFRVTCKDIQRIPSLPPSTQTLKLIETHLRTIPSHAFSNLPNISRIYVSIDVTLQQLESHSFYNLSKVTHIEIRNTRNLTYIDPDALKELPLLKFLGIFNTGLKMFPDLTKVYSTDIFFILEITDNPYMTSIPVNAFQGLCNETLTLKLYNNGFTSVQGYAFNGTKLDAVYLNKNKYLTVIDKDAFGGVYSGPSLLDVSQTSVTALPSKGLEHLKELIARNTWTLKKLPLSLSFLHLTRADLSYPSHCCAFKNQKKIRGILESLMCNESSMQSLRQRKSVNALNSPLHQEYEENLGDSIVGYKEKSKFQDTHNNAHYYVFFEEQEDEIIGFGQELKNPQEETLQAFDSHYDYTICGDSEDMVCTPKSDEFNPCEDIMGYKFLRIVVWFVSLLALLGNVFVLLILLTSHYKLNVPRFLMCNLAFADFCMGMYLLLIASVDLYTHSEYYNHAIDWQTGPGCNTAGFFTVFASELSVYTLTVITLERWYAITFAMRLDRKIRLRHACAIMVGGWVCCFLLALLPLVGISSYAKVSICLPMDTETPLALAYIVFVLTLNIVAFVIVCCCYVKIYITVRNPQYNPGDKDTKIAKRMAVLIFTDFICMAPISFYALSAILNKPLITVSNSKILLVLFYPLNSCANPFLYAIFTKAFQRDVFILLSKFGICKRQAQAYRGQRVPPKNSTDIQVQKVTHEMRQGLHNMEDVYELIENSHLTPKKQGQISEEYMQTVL
Chain of DNA polymerase III PolC-type (Bacillus subtilis (strain 168)) (P13267 whole entry, looked up): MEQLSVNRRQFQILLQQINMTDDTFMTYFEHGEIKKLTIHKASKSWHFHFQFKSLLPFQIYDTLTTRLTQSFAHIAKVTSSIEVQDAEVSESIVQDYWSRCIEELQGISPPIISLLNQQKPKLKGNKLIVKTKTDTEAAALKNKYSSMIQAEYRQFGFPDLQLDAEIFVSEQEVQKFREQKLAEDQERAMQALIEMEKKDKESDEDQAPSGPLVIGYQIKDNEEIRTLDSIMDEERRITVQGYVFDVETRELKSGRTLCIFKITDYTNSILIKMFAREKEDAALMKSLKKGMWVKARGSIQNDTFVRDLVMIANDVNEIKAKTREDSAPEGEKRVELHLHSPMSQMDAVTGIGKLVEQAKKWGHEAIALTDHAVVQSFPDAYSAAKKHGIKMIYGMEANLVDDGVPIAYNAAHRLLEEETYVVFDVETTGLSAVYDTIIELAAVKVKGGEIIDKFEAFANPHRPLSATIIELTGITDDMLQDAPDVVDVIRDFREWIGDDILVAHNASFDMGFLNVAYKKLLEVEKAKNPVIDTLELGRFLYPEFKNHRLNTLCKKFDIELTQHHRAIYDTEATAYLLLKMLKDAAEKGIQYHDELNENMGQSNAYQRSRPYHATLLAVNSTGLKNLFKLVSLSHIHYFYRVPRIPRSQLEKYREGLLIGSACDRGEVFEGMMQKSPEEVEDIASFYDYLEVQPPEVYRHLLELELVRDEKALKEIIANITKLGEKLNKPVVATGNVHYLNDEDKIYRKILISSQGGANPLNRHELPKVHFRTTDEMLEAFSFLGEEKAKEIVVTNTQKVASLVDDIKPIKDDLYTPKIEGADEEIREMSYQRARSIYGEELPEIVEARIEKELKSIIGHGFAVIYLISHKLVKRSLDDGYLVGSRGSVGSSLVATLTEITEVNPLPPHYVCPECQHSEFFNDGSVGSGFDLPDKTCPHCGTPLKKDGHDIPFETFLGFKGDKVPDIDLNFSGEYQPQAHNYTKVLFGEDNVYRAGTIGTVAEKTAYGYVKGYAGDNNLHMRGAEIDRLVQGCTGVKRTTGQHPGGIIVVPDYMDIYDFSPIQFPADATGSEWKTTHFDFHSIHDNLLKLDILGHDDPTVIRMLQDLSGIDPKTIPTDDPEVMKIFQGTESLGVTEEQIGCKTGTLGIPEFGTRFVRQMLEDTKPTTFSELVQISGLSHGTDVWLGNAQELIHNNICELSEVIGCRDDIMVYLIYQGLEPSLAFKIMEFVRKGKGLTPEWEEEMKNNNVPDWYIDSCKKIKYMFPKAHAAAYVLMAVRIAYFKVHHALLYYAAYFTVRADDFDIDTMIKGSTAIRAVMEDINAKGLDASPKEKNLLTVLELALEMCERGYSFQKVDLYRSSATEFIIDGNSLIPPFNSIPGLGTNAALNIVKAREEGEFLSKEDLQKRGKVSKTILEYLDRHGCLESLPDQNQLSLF
Chain of Flap endonuclease 1 (Homo sapiens) (P39748 whole entry, looked up): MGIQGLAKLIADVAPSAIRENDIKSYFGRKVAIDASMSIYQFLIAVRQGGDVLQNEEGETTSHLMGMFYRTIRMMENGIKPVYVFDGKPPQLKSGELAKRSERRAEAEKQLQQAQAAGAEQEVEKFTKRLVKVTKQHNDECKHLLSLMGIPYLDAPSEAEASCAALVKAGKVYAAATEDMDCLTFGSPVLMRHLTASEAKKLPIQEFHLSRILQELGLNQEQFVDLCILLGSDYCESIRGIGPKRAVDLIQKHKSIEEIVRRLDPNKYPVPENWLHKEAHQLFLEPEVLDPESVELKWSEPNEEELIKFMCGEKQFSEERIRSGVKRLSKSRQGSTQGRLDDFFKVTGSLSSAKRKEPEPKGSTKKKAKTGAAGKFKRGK
Chain of M-phase phosphoprotein 8 (Homo sapiens) (Q99549 whole entry, looked up): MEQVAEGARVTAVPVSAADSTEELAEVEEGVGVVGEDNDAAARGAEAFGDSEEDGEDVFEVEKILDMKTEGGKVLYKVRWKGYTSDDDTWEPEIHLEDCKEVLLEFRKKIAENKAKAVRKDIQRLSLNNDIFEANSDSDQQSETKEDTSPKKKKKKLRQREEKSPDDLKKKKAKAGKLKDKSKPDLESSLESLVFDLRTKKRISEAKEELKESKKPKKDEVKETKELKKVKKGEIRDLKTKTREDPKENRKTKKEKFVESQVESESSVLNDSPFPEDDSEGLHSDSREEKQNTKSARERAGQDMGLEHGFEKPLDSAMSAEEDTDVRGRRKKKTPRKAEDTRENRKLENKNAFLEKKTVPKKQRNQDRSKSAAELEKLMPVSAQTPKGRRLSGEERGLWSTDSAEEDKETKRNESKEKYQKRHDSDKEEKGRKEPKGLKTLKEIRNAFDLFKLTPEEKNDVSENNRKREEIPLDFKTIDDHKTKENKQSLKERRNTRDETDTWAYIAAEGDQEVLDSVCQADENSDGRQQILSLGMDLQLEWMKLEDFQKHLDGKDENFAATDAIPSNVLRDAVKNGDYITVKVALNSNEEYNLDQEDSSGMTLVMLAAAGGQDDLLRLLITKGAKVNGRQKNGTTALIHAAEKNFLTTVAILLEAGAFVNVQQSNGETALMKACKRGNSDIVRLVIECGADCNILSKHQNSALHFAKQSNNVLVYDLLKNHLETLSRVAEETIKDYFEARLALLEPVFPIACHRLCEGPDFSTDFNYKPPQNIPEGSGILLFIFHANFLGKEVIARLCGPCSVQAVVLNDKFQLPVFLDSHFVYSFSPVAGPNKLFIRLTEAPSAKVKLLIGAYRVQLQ
Chain of D(1A) dopamine receptor (Homo sapiens) (P21728 whole entry, looked up): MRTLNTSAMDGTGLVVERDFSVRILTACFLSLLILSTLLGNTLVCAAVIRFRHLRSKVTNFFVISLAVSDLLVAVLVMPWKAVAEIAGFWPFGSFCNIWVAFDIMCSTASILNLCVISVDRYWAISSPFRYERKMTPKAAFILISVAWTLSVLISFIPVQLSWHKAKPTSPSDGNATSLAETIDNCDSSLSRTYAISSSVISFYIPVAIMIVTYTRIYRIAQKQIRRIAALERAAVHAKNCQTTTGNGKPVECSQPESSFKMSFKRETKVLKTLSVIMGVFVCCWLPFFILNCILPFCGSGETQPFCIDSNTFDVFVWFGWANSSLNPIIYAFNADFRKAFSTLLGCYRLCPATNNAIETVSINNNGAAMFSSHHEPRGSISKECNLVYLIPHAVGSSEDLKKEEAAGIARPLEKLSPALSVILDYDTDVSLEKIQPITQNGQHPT

CN(C)CCCN1c2ccccc2CCc2ccc(Cl)cc21
active: [3] 3.29 µM | [4] 1.31 µM
not listed: [13] | [14] | [15] | [16] | [17] | [18]
inactive: all other assays above

CC[C@@]1(O)C(=O)OCc2c1cc1n(c2=O)Cc2cc3c(CN(C)C)c(O)ccc3nc2-1
inactive: [13]

CN1CCC(=C2c3ccccc3C=Cc3ccccc32)CC1
inactive: [1] | [14] | [2] | [5] | [7] | [10] | [11] | [12]

Cn1ccc2cc3c(cc21)CCN3C(=O)Nc1cccnc1
39.8 µM (active) and inactive: [7]
inactive: [1] | [2] | [5] | [9] | [15] | [10] | [11] | [12]
active: [8] 39.8 µM

Cc1cn([C@H]2C[C@H](N=[N+]=[N-])[C@@H](CO)O2)c(=O)[nH]c1=O
not listed: [3] | [4] | [10] | [15] | [17] | [18]
inactive: all other assays above

O=c1c(O)c(-c2ccc(O)c(O)c2)oc2cc(O)cc(O)c12
inactive: [17] | [2] | [5] | [9] | [15] | [10] | [11] | [13]

CN(C)C(=N)N=C(N)N
inactive: [13]

CCN1CCCC1CNC(=O)c1cc(S(=O)(=O)CC)c(N)cc1OC (centres undefined)
not listed: [3] | [4] | [10] | [13] | [15] | [17]
inactive: all other assays above

O=C(c1ccc(OCCN2CCCCC2)cc1)c1c(-c2ccc(O)cc2)sc2cc(O)ccc12
active: [14] 20.6 µM | [7] 20 µM | [8] 31.6 µM
inactive: [1] | [2] | [5] | [6] | [9] | [11] | [16]

CN1C2CCC1CC(OC(=O)C(CO)c1ccccc1)C2 (centres undefined)
not listed: [5] | [6] | [8] | [10] | [13] | [17] | [18]
inactive: all other assays above

Cc1ccc(-c2cc(C(F)(F)F)nn2-c2ccc(S(N)(=O)=O)cc2)cc1
inactive: [13]

N[C@@H](Cc1c[nH]c2ccc(O)cc12)C(=O)O
not listed: [3] | [14] | [17] | [18]
inactive: all other assays above

O=c1[nH]cc(F)c(=O)[nH]1
not listed: [3] | [4] | [6] | [13] | [17]
inactive: all other assays above

CN(CCOc1ccc(NS(C)(=O)=O)cc1)CCc1ccc(NS(C)(=O)=O)cc1
inactive: [13]

COC(=O)Nc1nc2ccc(C(=O)c3cccs3)cc2[nH]1
not listed: [3] | [4] | [6] | [13] | [14] | [17] | [18]
inactive: all other assays above

O=C(CCCN1CCC(O)(c2ccc(Cl)cc2)CC1)c1ccc(F)cc1
inactive: [1] | [14] | [2] | [5] | [9] | [10]
active: [3] 7.38 µM | [4] 10.4 µM

CC(=O)OCC(CCn1cnc2cnc(N)nc21)COC(C)=O
inactive: [13]
